Measurements taken from PubChem BioAssay AID1211 (NMMLSC, 2008).
Active and inactive are the calls of the source. How the calls were made is not given here.

Target: Estrogen receptor (Homo sapiens) (UniProt P03372)
Test: displacement of fluorescent estrogen from ERalpha – cell-based, Cos7 ERalpha-GFP, flow cytometry, primary screen (AID 1211);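 further: 0% = DMSO vehicle wells and 100% = no E2-Alexa633 signal left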
Conditions: fluorescent ligand competition, at 10 µM, active compounds read high

Sequence of Estrogen receptor (Homo sapiens) (P03372 whole entry, looked up): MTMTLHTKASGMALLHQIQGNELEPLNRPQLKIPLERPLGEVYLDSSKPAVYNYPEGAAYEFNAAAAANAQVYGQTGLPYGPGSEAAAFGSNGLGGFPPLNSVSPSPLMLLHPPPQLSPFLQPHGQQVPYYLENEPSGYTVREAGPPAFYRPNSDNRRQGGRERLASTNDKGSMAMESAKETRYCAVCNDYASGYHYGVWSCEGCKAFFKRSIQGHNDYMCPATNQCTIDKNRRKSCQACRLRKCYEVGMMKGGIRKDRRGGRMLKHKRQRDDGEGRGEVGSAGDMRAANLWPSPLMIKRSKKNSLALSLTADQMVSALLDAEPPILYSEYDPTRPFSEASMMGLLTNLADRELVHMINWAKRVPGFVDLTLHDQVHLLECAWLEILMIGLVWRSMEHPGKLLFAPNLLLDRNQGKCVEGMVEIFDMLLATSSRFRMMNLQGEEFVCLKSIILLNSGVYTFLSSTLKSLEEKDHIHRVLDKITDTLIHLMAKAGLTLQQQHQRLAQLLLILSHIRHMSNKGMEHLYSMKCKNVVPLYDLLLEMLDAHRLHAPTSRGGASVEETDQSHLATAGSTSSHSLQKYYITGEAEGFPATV

SMILES | inhibition of ligand binding
COc1cc(NC(=O)c2cccs2)c(C(=O)OCC(=O)NC(=O)NCc2ccccc2)cc1OC | 24% (inactive)
CC(=O)c1ccc(N2Cc3ccccc3C2)cc1 | 8% (inactive)
O=C(O)c1cc(Cl)c2c(c1)[C@@H]1C=CC[C@@H]1[C@H](c1ccc(S(=O)(=O)N3CCOCC3)cc1)N2 | 42% (inactive)
CC1(C)Cc2[nH]c3ccccc3c2C(C)(C)N1 | 6% (inactive)
O=C(CSc1nnc(-c2ccc(O)cc2)n1Cc1ccccc1)NNC(=O)c1ccc(Br)cc1 | 48% (inactive)
Oc1ccc2c(c1)c1c3n2CCNC3CCC1 (centres undefined) | 0% (inactive)
CCCCc1cc2c(=O)c(-c3ccccn3)coc2cc1O | 1% (inactive)
COc1ccc(NS(=O)(=O)c2ccc3c(c2)[C@H]2C=CC[C@H]2[C@@H](c2cccc(OC)c2OC)N3)cc1 | 0% (inactive)
COc1cc2c(cc1OC)CC(C)(C)N(Cc1ccco1)C2 | 0% (inactive)
Nc1nc(N)c2sc3nc4c(cc3c2n1)CCC4 | 17% (inactive)
CCN(c1ccccc1)S(=O)(=O)c1ccc2[nH]cc(C(=O)NCCOC)c(=O)c2c1 | 22% (inactive)
COc1cc([N+](=O)[O-])cc2c1N[C@@H](c1ccc(C(=O)O)cc1)[C@H]1CC=C[C@@H]21 | 71% (active)
Cc1ccccc1-n1nc(-c2ccc(N)cc2)cc1N | 7% (inactive)
CCCNC(=O)c1ccc2c(c1)C1C3CCC(C3)C1C(c1ccccc1)N2 (centres undefined) | 67% (active)
Cc1csc(C(C#N)C(=O)c2ccncc2)n1 (centres undefined) | 33% (inactive)
CCCCc1cc(=O)oc2c(C)c(O)ccc12 | 0% (inactive)
CSCCC(NC(=O)c1ccco1)C(=O)OCC(=O)Nc1sccc1C#N (centres undefined) | 4% (inactive)
Cc1c(Cc2ccccc2)c(=O)n2c([nH]c3ccccc32)c1C#N | 5% (inactive)
CCCCOc1cc(OCCCC)c2c3c(c(=O)oc2c1)CCCC3 | 19% (inactive)
COc1ccc(Oc2ccc3c(c2)c2c4n3CCNC4CCC2)cc1 (centres undefined) | 0% (inactive)

SMILES | inhibition of ligand binding
CC1(C)C=C(c2ccc(O)cc2)CC(C)(C)N1 | 8% (inactive)
COc1ccc(NS(=O)(=O)c2ccc3c(c2)[C@H]2C=CC[C@H]2[C@@H](c2ccc(C(=O)O)cc2)N3)cc1 | 100% (active)
Clc1ccc2c(c1)[C@H]1OCC[C@H]1[C@@H](c1ccco1)N2 | 0% (inactive)
Cc1nn(-c2ccc(Cl)cc2)c2sc(C(=O)N3CCN(c4ccccn4)CC3)cc12 | 50% (inactive)
Cc1nc(-c2ccc(O)c(O)c2)cs1 | 17% (inactive)
CCOc1cc2c(cc1OCC)C(C1CCCCC1)NCC2 (centres undefined) | 1% (inactive)
Fc1ccc2c(c1)[C@H]1OCC[C@H]1[C@@H](c1ccco1)N2 | 34% (inactive)
COc1ccc(-c2nnc(SCC(=O)c3cc(C)n(Cc4cccs4)c3C)o2)cc1 | 35% (inactive)
CC1CCCC(C)N1Cc1c(O)ccc2c3c(c(=O)oc12)CCC3 (centres undefined) | 13% (inactive)
CCOC(=O)N1CCc2[nH]c3ccc(C)cc3c2C1 | 6% (inactive)
COc1ccc(OC)c(C2Nc3c(Cl)ccc(C(=O)O)c3C3C=CCC32)c1 (centres undefined) | 0% (inactive)
O=C(NC1CC1)c1ccc2c(c1)C1C3CCC(C3)C1C(c1ccccc1)N2 (centres undefined) | 86% (active)
CC1=CC(C)C2(CO)COC(c3ccccc3O)C1C2C (centres undefined) | 0% (inactive)
CC1CCN(Cc2c(O)ccc3c4c(c(=O)oc23)CCC4)CC1 | 0% (inactive)
CC(=O)NC12CC3CC(C1)CC(C(=O)OCC(=O)Nc1ncc(Cl)c(C)c1Cl)(C3)C2 | 21% (inactive)
COc1cc2c3c(c1)/C(=C1/SC(NC(C)=O)=NC1=O)C(=O)N3C(C)(C)C=C2C | 29% (inactive)
COc1cc(C2C3C(C)N(C)C(=O)N(C)C3N(C)C(=O)N2C)ccc1O (centres undefined) | 0% (inactive)
Fc1ccc2c(c1)C1C=CCC1C(c1cc3c(cc1Br)OCO3)N2 (centres undefined) | 84% (active)
N#Cc1c2c(c(=O)n3c1[nH]c1ccccc13)CCCC2 | 23% (inactive)
